Measurements reported in PubChem BioAssay (NCATS).
Results filed as inconclusive are left out. Active and inactive are the calls of the source. Calls follow the shape of the dose curve; as a rule, active = well fitted inhibition curve with a large enough effect; inconclusive = small, poorly fitted or top-dose-only effect; inactive = flat fitted curve, though single readings scatter.

How the values were obtained:
Experiment in all cases: qHTS profiling for inhibitors of Plasmodium falciparum proliferation (AID 504749); also: nearly all actives have a fitted effect of over 60% in size
Settings in all cases: P. falciparum in erythrocytes, SYBR Green DNA, 72 h; series mostly up to 28.7 µM
CP266 = system: CP266
Summary of the method: (§1)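 In a 72 h erythrocytic culture (37 C, humidified, 5% CO2) at 2.5% hematocrit and 0.3% starting parasitemia, compounds were tested; SYBR Green I in detergent lysis buffer stained parasite DNA overnight.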

CP268 = system: CP268
Summary of the method: as §1

CP269 = system: CP269
Summary of the method: as §1

CP286 = system: CP286
Summary of the method: as §1

CP291 = system: CP291
Summary of the method: as §1

CP297 = system: CP297
Summary of the method: as §1

CP305 = system: CP305
Summary of the method: as §1

CP315 = system: CP315
Summary of the method: as §1

CP325 = system: CP325
Summary of the method: as §1

CP329 = system: CP329
Summary of the method: as §1

CP335 = system: CP335
Summary of the method: as §1

DFO2036 = system: DFO2036
Summary of the method: as §1

DIV14 = system: DIV14
Summary of the method: as §1

DIV17 = system: DIV17
Summary of the method: as §1

DIV30 = system: DIV30
Summary of the method: as §1

Dd2 = system: Dd2
Summary of the method: as §1

ECU = system: ECU
Summary of the method: as §1

FAB9 = system: FAB9
Summary of the method: as §1

GB4 = system: GB4
Summary of the method: as §1

HB3 = system: HB3
Summary of the method: as §1

ICS = system: ICS
Summary of the method: as §1

JCK = system: JCK
Summary of the method: as §1

N140 = system: N140
Summary of the method: as §1

P93_24 = system: P93_24
Summary of the method: as §1

P94_40 = system: P94_40
Summary of the method: as §1

PAD = system: PAD
Summary of the method: as §1

PC15 = system: PC15
Summary of the method: as §1

PC26 = system: PC26
Summary of the method: as §1

PC49 = system: PC49
Summary of the method: as §1

SC27B = system: SC27B
Summary of the method: as §1

TAB109 = system: TAB109
Summary of the method: as §1

TAB113 = system: TAB113
Summary of the method: as §1

TAB165 = system: TAB165
Summary of the method: as §1

W2 = system: W2
Summary of the method: as §1

Measured: Potency
Potency is read from the fitted curve at half-maximal effect.

CO[C@H]1OC2O[C@@]3(C)CC[C@H]4[C@H](C)CC[C@@H]([C@H]1C)[C@@]24OO3 (some centres undefined)
active: CP266 67.5 nM | CP268 21.3 nM | CP269 21.3 nM | CP286 17.8 nM | CP291 26.9 nM | CP297 23.9 nM | CP305 15.1 nM | CP315 95.3 nM | CP325 15.1 nM | CP329 60.1 nM | CP335 23.9 nM | DFO2036 15.8 nM | DIV14 10.7 nM | DIV17 12 nM | DIV30 15.1 nM | Dd2 7.1 nM | ECU 15.8 nM | FAB9 22.4 nM | GB4 13.5 nM | HB3 7.9 nM | ICS 4.5 nM | JCK 12.6 µM | N140 12.6 nM | P93_24 10 nM | P94_40 11.2 nM | PAD 20 nM | PC15 11.2 nM | PC26 15.1 nM | PC49 25.1 nM | SC27B 14.1 nM | TAB109 12.6 nM | TAB113 11.2 nM | TAB165 22.4 nM | W2 6 nM
